The list is not random: actives were taken first. Their share in the collection is about 11%.
IMPase cell inh = qHTS Assay for Identifying the Cell-Membrane Permeable IMPase Inhibitors; Inositol monophosphatase 1 (Rattus norvegicus), P97697; CHO-M1 cells, IP1 accumulation, HTRF TR-FRET ratio; inhibition (IP1 accumulation), % at 46.1 µM; 120,000 tested, under 10 active; AID 901, 2007; active = well fitted curve in the direction sought with a large enough effect in the signal ratio, not every such curve was filed as active; inconclusive = small, poorly fitted or top-dose-only effect, or a change in a side signal; inactive = no such curve, though single readings can be large or run the other way; the % refers to the signal ratio;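 note: cells stimulated with carbachol in lithium chloride buffer; plate controls were DMSO basal wells for no effect and reference inhibitor wells for full effect; higher means more IMPase inhibition seen as more IP1 and lower FRET ratio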
Target sequence (P97697 whole entry, looked up): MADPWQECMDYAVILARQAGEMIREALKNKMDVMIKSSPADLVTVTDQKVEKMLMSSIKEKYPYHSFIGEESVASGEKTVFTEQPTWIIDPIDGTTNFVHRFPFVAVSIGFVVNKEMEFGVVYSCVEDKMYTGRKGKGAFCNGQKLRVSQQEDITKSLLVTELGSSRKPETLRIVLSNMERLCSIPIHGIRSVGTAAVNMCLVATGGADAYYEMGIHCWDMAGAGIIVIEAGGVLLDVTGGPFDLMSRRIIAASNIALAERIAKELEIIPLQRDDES
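Elevated IP1 in lysates lowers TR-FRET signal (665/620 ratio and 620 channel reported). Cells were CHO-M1, given carbachol (50 uM as added) plus 50mM LiCl, pH 7.4, 30 min, 37C; compounds titrated up to 46 uM; AC50 by Hill equation.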
IMPase Li cell = qHTS Assay for Identifying the Cell-Membrane Permeable IMPase Inhibitors: Potentiation with Lithium. Potency, µM (highest dose often 59.4 µM), inactives show top-dose activity, negative = IMPase inhibition, most hits filed as inhibitors. AID 1457, 2008. 210,000 tested, 0.35% active. CHO-M1 cells, IP1 TR-FRET (IP-One), carbachol + lithium; active = well fitted curve in the direction sought with a large enough effect; inconclusive = small, poorly fitted or top-dose-only effect, or another doubt; inactive = no such curve, though single readings can be large; an effect the other way counts as inactive or inconclusive;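 note: IP1 builds up when IMPase is blocked and the TR-FRET signal falls; potency is the fitted concentration of half-maximal effect; plate controls were basal vehicle for no effect and high inhibitor control for full effect; nearly all actives have a fitted effect of over 50% in size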
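IP1 accumulation measured by competitive TR-FRET in lysed CHO-M1 cells after 30 min compound exposure at 37C, with a small lithium addition to potentiate weak responses. Hill-equation AC50 from ratio and donor-channel data.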
PNC assembly inh = High Content Assay for Compounds that inhibit the Assembly of the Perinucleolar Compartment | activity change (PNC), negative = inhibition, % at 10 µM | 140,000 tested, 3.1% active | PC3M PTB-GFP, PNC prevalence imaging, 16 h; stronger effect = lower value;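 active = readout at or below -70, meaning at least 70% loss of cells showing the perinucleolar compartment, a nuclear body marking cancer cells; inconclusive = readout between -30 and a set limit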;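 note: plate controls were DMSO wells for no effect and camptothecin positive control wells for full effect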
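Read-out is percentage of cells bearing a perinucleolar compartment, from automated 20x imaging of fixed, Hoechst-stained PC3M PTB-GFP cells. Cells were seeded 4 h, then exposed 16 h to compound (23 nl of library stock) in duplicate plates.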
ALDH1A1 inh = qHTS Assay for Inhibitors of Aldehyde Dehydrogenase 1 (ALDH1A1) | Purified ALDH1A1, NADH fluorescence, propionaldehyde substrate | AID 1030, 2008 | Potency, µM (doses to about 75.3 µM), for inactives: top-dose activity, negative = inhibition, usual class: inhibitors | 220,000 tested, 7.3% active;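 note: potency is the fitted concentration of half-maximal effect; plate controls were no enzyme wells and a reference inhibitor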
Target sequence (P00352 whole entry, looked up): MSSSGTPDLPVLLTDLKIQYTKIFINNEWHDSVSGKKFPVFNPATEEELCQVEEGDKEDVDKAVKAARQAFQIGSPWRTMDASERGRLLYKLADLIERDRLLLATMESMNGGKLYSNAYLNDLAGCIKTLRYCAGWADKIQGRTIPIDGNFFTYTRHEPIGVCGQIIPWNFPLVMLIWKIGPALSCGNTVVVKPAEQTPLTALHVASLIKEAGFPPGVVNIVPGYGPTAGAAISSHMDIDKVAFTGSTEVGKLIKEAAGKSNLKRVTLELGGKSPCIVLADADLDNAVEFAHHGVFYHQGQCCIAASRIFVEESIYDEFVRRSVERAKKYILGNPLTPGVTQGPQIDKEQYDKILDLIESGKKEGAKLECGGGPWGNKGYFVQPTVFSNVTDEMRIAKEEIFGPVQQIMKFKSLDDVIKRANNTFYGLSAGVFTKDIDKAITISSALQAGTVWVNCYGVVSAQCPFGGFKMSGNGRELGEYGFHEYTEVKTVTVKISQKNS
12-hLO inh = qHTS Assay for Inhibitors of 12-hLO (12-human lipoxygenase); Polyunsaturated fatty acid lipoxygenase ALOX12 (Homo sapiens), P18054; purified 12-hLO, xylenol orange hydroperoxide absorbance; Potency, µM (titrated, usually from 57.1 µM), inactives show at the top dose activity change, negative = inhibition, actives largely listed as inhibitors; 150,000 tested, 0.12% active; active = well fitted curve in the direction sought with a large enough effect; inconclusive = small, poorly fitted or top-dose-only effect, or another doubt; inactive = no such curve, though single readings can be large; an effect the other way counts as inactive or inconclusive; note: potency is the fitted concentration of half-maximal effect; nearly all actives have a fitted effect of over 55% in size
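Xylenol orange chromogenic assay: hydroperoxide from 12hLO oxidises Fe(II), giving red-shifted Fe(III)-XO absorbance. Conditions: 150 nM enzyme, 40 uM arachidonic acid, 25 mM Hepes pH 7.0, 0.01% Triton X-100, 30 min, room temperature.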
HPGD block = qHTS Assay for Inhibitors of HPGD (15-Hydroxyprostaglandin Dehydrogenase); purified HPGD, NADH fluorescence kinetic, PGE2 substrate; Potency, µM, without a hit: at the top dose activity change, negative = inhibition, hits mostly inhibitors; 15-hydroxyprostaglandin dehydrogenase [NAD(+)] (Homo sapiens), P15428; 150,000 tested, 4.3% active; note: potency is the fitted concentration of half-maximal effect
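20 nM HPGD preincubated 15 min at room temperature with compound in 50 mM Tris-HCl pH 8, 0.01% Tween 20. Started with 1 mM NAD+ and 30 uM prostaglandin E2; NADH fluorescence (360/450 nm) read 5 times over 30-s intervals, last minus first.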
An asterisk follows results filed as active; ? = inconclusive; · = no result given; [ ] = remark or other dose. Unless noted, calls come from the whole dose curve; as a rule, active = well fitted inhibition curve with a large enough effect (not every such curve was filed as active); inconclusive = small, poorly fitted or top-dose-only effect, or another doubt; inactive = no such curve, though single readings can be large or run the other way. Unless noted, % is set by controls: 0 for no effect and ±100 for the full control effect.

SMILES | IMPase cell inh | IMPase Li cell | PNC assembly inh | ALDH1A1 inh | 12-hLO inh | HPGD block
CC#CCN1c2ccccc2[C@]23C[C@@H](C(=O)OC)N(S(=O)(=O)c4ccc(OC)cc4)C2=NC(C(=O)OC)=C(C(=O)OC)[C@H]13 | · | -10% | · | -8%[13.5 µM] | 0%[11.4 µM] | -1%
Cc1ccc(CNC(=O)CCc2ccc(S(=O)(=O)NC3CCCCC3)cc2)cc1 | 4 | 33%[38.3 µM] | 40 | ? | 0% | -29%
Cc1ccc(CNc2ccc(N3CCOCC3)cc2)s1 | 5 | 16%[38.3 µM] | 13 | ? | ? | -4%
O=C(O)c1ccc(B(O)O)cc1 | · | -3% | · | -7% | 0% | -5%
O=C(O)c1cnc(-c2ccccc2)nc1Sc1cccc(Cl)c1 | 1[1.84 µM] | 16%[38.3 µM] | ? | -3% | 1% | 22µM*
O=C(c1ccc(Cl)cc1)N1CCN(C(=O)c2ccco2)CC1 | 1 | 5%[38.3 µM] | -100* | 25µM* | 0% | -5%
CC(C(=O)NC1CCCc2ccccc21)N1CCN(Cc2ccc3c(c2)OCO3)CC1 (stereo unspecified) | -1 | 13%[38.3 µM] | 25 | 6.3µM* | -7% | -20%
COc1ccccc1Oc1nc2c(C)cccn2c(=O)c1/C=C(\C#N)c1nc2ccccc2[nH]1 | -4 | · | · | · | · | ·
COc1cccc(-c2cncnc2N(C)Cc2ccco2)c1 | · | 6% | · | ? | · | ·
COc1cc(N)n(S(=O)(=O)c2ccc(C)cc2)n1 | · | -3% | · | 4% | · | ·
Cc1ccc(-n2nnnc2SCC(=O)N2c3ccccc3NC(=O)C2(C)C)cc1 | 5 | 0%[38.3 µM] | -100* | -4% | -7% | 0%
COc1ccc(OC)cc1 | · | 2% | · | -6% | -4% | -3%
c1ccc(Nc2ncnc3ccc(-c4ccc5c(c4)OCO5)cc23)cc1 | · | 4% | · | 4% | -3% | -29%
O=C(Nc1ccc(C(=O)N2CCOCC2)cc1)c1cc(-c2cccnc2)nc2ccc(Br)cc12 | · | 10% | · | 1% | · | ·
COC(=O)CNC(c1ccccc1)c1cc(Br)ccc1NC(=O)c1cc(OC)c(OC)c(OC)c1 (stereo unspecified) | -5 | · | · | · | · | ·
Cc1cc2cc3c(cc2nc1SCC(=O)O)CCC3 | · | 3.5µM* | · | 4% | · | ·
Cc1cc(C)c(-n2c(C)cc(/C=C3/NC(=O)NC3=O)c2C)c(C)c1 | 13 | 13%[38.3 µM] | 68 | 14µM* | -9% | -19%
CC1CN(CC(=O)Nc2cc(S(=O)(=O)N3CCCC3)ccc2Cl)CC(C)O1 (stereo unspecified) | · | 13% | · | -2% | · | ·
COc1ncc2nc(-c3ccc(F)cc3)c(=O)n(C[C@H]3CCCO3)c2n1 | · | -6% | · | ? | 0% | ?
C/C=C/COC(=O)c1[nH]c2c(c1C)C(=O)CC(c1ccc(N(C)C)cc1)C2 (stereo unspecified) | 18 | 41%[38.3 µM] | ? | 5µM* | 0% | -18%
O=C(CN1CCN(c2ccccc2O)CC1)Nc1cc([N+](=O)[O-])ccc1Cl | · | -4% | · | 22µM* | · | ·
Cc1sc2ncnc(OCC(=O)N3CCN(C(=O)c4ccco4)CC3)c2c1C | · | -17% | · | 3.2µM* | · | ·
COc1ccc(C(=O)/C=C/c2ccc(OC3CSC3)cc2)cc1OC | · | 14% | 26 | ? | -18% | 14µM*
N#Cc1cnc(SCC(=O)c2ccccc2)nc1N | 0 | 23%[38.3 µM] | 2 | -7% | -6% | -14%
CC(C)CCc1noc(CN2CCN(c3ccc(Cl)cn3)CC2)n1 | · | 19% | · | 4µM* | · | ·
SMILES | IMPase cell inh | IMPase Li cell | PNC assembly inh | ALDH1A1 inh | 12-hLO inh | HPGD block
Cc1ccc(-n2c(C)cc(/C=N/NC(=O)Cn3c4ccccc4c(=O)c4ccccc43)c2C)cc1 | · | 2% | 0 | ? | -3% | ?
C/C(=N\Nc1nnc(-c2ccccc2)c(-c2ccccc2)n1)c1cccc([N+](=O)[O-])c1 | 9 | 21%[38.3 µM] | 6 | ? | -17% | 6.3µM*
CC(=O)NC(C)c1nc2ccccc2n1C(C)C (stereo unspecified) | 2 | 4% | -119* | 6% | 4% | -15%
C=CCSc1nc2sc3c(c2c(=O)[nH]1)CCC3 | · | 1% | · | 0% | · | ·
N#CCCSc1ccccc1NC(=O)c1ccc(S(=O)(=O)N2CCCC2)cc1 | 3 | 24%[38.3 µM] | ? | 2.5µM* | -3% | 11µM*
CC(C)CCNC(=O)[C@H](CSCc1ccccc1)N1Cc2ccccc2C1=O | · | 6% | 24 | -9% | -11% | -1%
CCOCCCNC(=O)c1ccc(N2CCCC2)c(NS(=O)(=O)c2ccc(C)cc2)c1 | · | 30% | · | 7.9µM* | · | ·
Cc1cc(C)cc(OCC(=O)Nc2ccc(Cl)c(-c3nc4ncccc4o3)c2)c1 | -17 | · | · | · | · | ·
CCCCN(CCCC)C(=O)/C=C/c1cccc([N+](=O)[O-])c1 | 11 | 13% | 18 | 4.5µM* | -13% | -17%
COc1ccc(C2=C(SC)CC2=NC(C)(C)C)cc1 | · | 4% | ? | 18µM* | -3% | -6%
COc1ccc(/C=C(\C#N)c2nc(-c3cc(Cl)ccc3OC)cs2)cc1 | -3 | · | · | · | · | ·
Cc1cc(C)c(C#N)c(SCCS(=O)(=O)Cc2ccccc2)n1 | -2 | 29%[38.3 µM] | 32 | 6.3µM* | -8% | -17%
O=C1O/C(=C/c2ccccc2)c2ccccc21 | · | 13% | ? | ? | -2% | ?
CC(Cn1cnc2ccccc21)C(=O)O (stereo unspecified) | -12 | 1% | -100* | 13% | 0% | -9%
O=C1c2ccccc2C(=O)N1CSc1nnc2c3ccccc3n(CCc3ccccc3)c2n1 | 4 | 40%[38.3 µM] | -20 | 18µM* | 5% | -11%
CCN(CC)CCC(=O)c1ccc(F)cc1 | · | 8% | · | 1.1µM* | · | ·
CCOC(=O)c1c(NC(=O)COC(=O)Cn2cnc3ccccc32)sc(C)c1C | 1 | -8%[38.3 µM] | ? | ? | -1% | -5%
O=S(=O)(c1ccc(Cl)nc1)N1CCN(Cc2ccc3c(c2)OCO3)CC1 | -4 | 28%[38.3 µM] | 2 | 14µM* | -3% | -3%
COc1ccccc1OCCn1c(-c2ccc(Br)cc2)nc2ccccc2c1=O | 0 | · | · | · | · | ·
Cc1cc(C(=O)NC(=S)Nc2ccccc2N2CCOCC2)ccc1[N+](=O)[O-] | · | 8% | 52 | 10µM* | 7% | -19%
CCOC(=O)c1c(N)sc(C(=O)N2CCCCC2)c1C | -4 | 0% | 31 | ? | -1% | 8.9µM*
COCC(=O)N1CCC2(CCCN(c3ccncc3)C2)CC1 | · | 9% | · | 2% | -1% | -5%

Source: PubChem BioAssay (National Center for Advancing Translational Sciences (NCATS))
